# Results: PubChem BioAssay (NCI)
# This is part of a sample that, as a whole, favours compounds with a hit. Of some 83,000 tested, about 20% had one in any assay.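 Activity criterion: percent growth below 10, measured after cells in 96-well plates were exposed to a single compound concentration for 48 hours.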 Unmarked numbers belong to inactive results. Calls of active or inactive are those of the source.
# Test system: MDA-MB-435 melanoma
# Assay: NCI-60 one-dose screen, 48 h (100 = growth as untreated, 0 = no growth, -100 = all killed)
# Settings: 10 µM unless noted
row,Compound,growth
1,COc1ccc2oc3c4[nH]c5ccccc5c4c4c(c3c2c1)C(=O)N(O)C4=O,106%
2,O=S(=O)(NCCCNc1nccc(-n2cnc3ccccc32)n1)c1ccc(F)cc1,64.6%
3,CCNC(=O)Oc1ccc(/C(=C(/C)c2ccc(Cl)cc2)c2ccc(OCCN(C)C)cc2)cc1,91.6%
4,Oc1ccc(CSc2nnc(-c3ccc(Oc4ccccc4)cc3)n2-c2ccccc2)c2cccnc12,13.7%
5,Fc1ccc(-c2cc3nc(C(Cl)Cl)nc(-c4cccs4)n3n2)cc1,14.3%
6,Fc1ccccc1/C=C(/C1=NCCN1)n1cnc2ccccc21,96.2%
7,COc1ccc2c(c1)c(-c1nn3c(=O)cc(-c4ccccc4)nc3s1)cn2C,-23.8% (active)
8,O=C1c2cc(Br)ccc2-n2c1nc1cc(Br)ccc1c2=O,-85.6% (active)
9,CCOC(=O)C1=C(C)Nc2nnc(Nc3ccccc3)n2C1c1ccccc1 (stereo unspecified),86.8%
10,CCc1ccc(NC(=O)N[C@@H](Cc2cccc(C)c2)C(=O)N[C@@H]2C(=O)N3CCC[C@H]3C(=O)N3CCCC[C@H]3C(=O)N[C@@H](CO)C(=O)N3C[C@H](C)C[C@H]3C(=O)O[C@H]2C)c(F)c1,16.8%
11,COc1ccc(-c2cc(-c3cccc4ccccc34)n3c(n2)nc2ccccc23)cc1OC,47.3%
12,COc1cc2oc(-c3cccc(NC(=O)c4cc(NC(=O)[C@H](C)N)ccc4Cl)c3)cc(=O)c2c(OC)c1OC,105%
13,CC(=O)c1ccc(NC(=O)COc2ccc(C3SCC(=O)N3c3ccc(Br)cc3)cc2)cc1 (stereo unspecified),102%
14,O=C(O)CNS(=O)(=O)c1ccc(Oc2ccc(S(=O)(=O)NCC(=O)O)cc2)cc1,106%
15,C/C(=C(/C)C1CC1CCN(C(=O)c1ccc([N+](=O)[O-])cc1)S(=O)(=O)c1ccc(C)cc1)C1CCCCC1 (stereo unspecified),99.4%
16,COCCOc1ccc(-c2csc(NC(=O)CN3CCN(CCO)CC3)n2)cc1NS(=O)(=O)c1cccc2c(N(C)C)cccc12,83%
17,CCN1C/C(=N\S(=O)(=O)c2ccccc2)N(CC)C1=S,101%
18,Cc1ccc(C2CC(c3ccc(Nc4nc(NCCO)nc(Nc5ccc(Cl)cc5)n4)cc3)=Nc3c(N)nc(N)nc3N2)cc1 (stereo unspecified),-93.1% (active)
19,CSc1nccc(-c2c(-c3ccc(F)c(OCc4ccc(F)cc4)c3)nc3sccn23)n1,59.7%

row,Compound,growth
1,Clc1ccccc1/C=C/c1nn2c(-c3ccncc3)nnc2s1,103%
2,O=S(=O)(Nc1ccc(-n2cnc3cc(-c4ccc(O)cc4)ccc32)cc1)C1CC1,87.7%
3,COc1cc2c3c(n(CCCNC4CCCCC4)c(=O)c2cc1OC)-c1cc2c(cc1C3=O)OCO2,102%
4,CCOc1ccc2nc(NC(=O)Nc3ccccc3C)sc2c1,-11.1% (active)
5,CS(=O)(=O)c1ccc(-c2nn(-c3ccccc3)cc2/C=N/NC(=O)c2ccncc2)cc1,85.4%
6,Oc1ccc(CSc2nnc(-c3ccccc3)n2-c2ccccc2)c2cccnc12,13.9%
7,O=C(c1ccc(O)cc1)[C@@H]1[C@@H]2CCCN2[C@@]2(C(=O)N(C(=O)c3ccc(F)cc3)c3ccccc32)[C@H]1c1ccc(F)cc1,88.1%
8,CNC(=O)c1c(NC(=O)c2ccc(F)cc2F)sc2c1CCC(=O)C2,12.2%
9,Nc1n[nH]c2cccc(C#Cc3cccc(NC(=O)c4cccc(OC(F)(F)F)c4)c3)c12,41%
10,Cc1cn(-c2cc(NC(=O)c3cncc(C#Cc4cnc5ccc(OCCCS(C)(=O)=O)nn45)c3)cc(C(F)(F)F)c2)cn1,34.7%
11,COc1c([C@@H](CC(C)C)OC(C)=O)ccc2c1C(=O)OCc1cc(C)cc(O)c1O2,30%
12,COc1cc(C(=O)C[n+]2ccc3ccccc3c2)cc(OC)c1OC,100%
13,COc1ccc(CCN2C(=O)CSC2=S)cc1OC,93.6%
14,C/C(=N\NC(=O)CSc1nc2sc3c(c2c(=O)n1-c1ccccc1)CCC(C)C3)c1ccc(Cl)cc1 (stereo unspecified),30.1%
15,Cn1nc(Nc2ccccc2)c(C(=O)NN)c1N,105%
16,N/C(=N\c1nc2c(Cl)cccc2s1)C(Cl)(Cl)Cl,89.1%
17,COc1cc(O)c2c(c1)/C=C/C[C@H](O)[C@H](O)C(=O)/C=C\C[C@H](C)OC2=O,-15.4% (active)
18,CCCCCCNC(=O)Oc1ccc(/C(=C(/C)c2ccccc2)c2ccc(OCCN(C)C)cc2)cc1,53%
19,CS(=O)c1nccc(-c2c(-c3ccc(F)c(OCc4ccc(F)cc4)c3)nc3sccn23)n1 (stereo unspecified),100%

# Test system: SW-620 colon
# Assay: as above
# Settings: 10 µM unless noted
row,Compound,growth
1,COc1ccc2oc3c4[nH]c5ccccc5c4c4c(c3c2c1)C(=O)N(O)C4=O,92.1%
2,O=S(=O)(NCCCNc1nccc(-n2cnc3ccccc32)n1)c1ccc(F)cc1,96.2%
3,CCNC(=O)Oc1ccc(/C(=C(/C)c2ccc(Cl)cc2)c2ccc(OCCN(C)C)cc2)cc1,82.2%
4,Oc1ccc(CSc2nnc(-c3ccc(Oc4ccccc4)cc3)n2-c2ccccc2)c2cccnc12,12.8%
5,Fc1ccc(-c2cc3nc(C(Cl)Cl)nc(-c4cccs4)n3n2)cc1,2.69% (active)
6,Fc1ccccc1/C=C(/C1=NCCN1)n1cnc2ccccc21,101%
7,COc1ccc2c(c1)c(-c1nn3c(=O)cc(-c4ccccc4)nc3s1)cn2C,28.1%
8,O=C1c2cc(Br)ccc2-n2c1nc1cc(Br)ccc1c2=O,68%
9,CCOC(=O)C1=C(C)Nc2nnc(Nc3ccccc3)n2C1c1ccccc1 (stereo unspecified),35.2%
10,CCc1ccc(NC(=O)N[C@@H](Cc2cccc(C)c2)C(=O)N[C@@H]2C(=O)N3CCC[C@H]3C(=O)N3CCCC[C@H]3C(=O)N[C@@H](CO)C(=O)N3C[C@H](C)C[C@H]3C(=O)O[C@H]2C)c(F)c1,34.7%
11,COc1ccc(-c2cc(-c3cccc4ccccc34)n3c(n2)nc2ccccc23)cc1OC,29.8%
12,COc1cc2oc(-c3cccc(NC(=O)c4cc(NC(=O)[C@H](C)N)ccc4Cl)c3)cc(=O)c2c(OC)c1OC,104%
13,CC(=O)c1ccc(NC(=O)COc2ccc(C3SCC(=O)N3c3ccc(Br)cc3)cc2)cc1 (stereo unspecified),110%
14,O=C(O)CNS(=O)(=O)c1ccc(Oc2ccc(S(=O)(=O)NCC(=O)O)cc2)cc1,102%
15,C/C(=C(/C)C1CC1CCN(C(=O)c1ccc([N+](=O)[O-])cc1)S(=O)(=O)c1ccc(C)cc1)C1CCCCC1 (stereo unspecified),96.7%
16,COCCOc1ccc(-c2csc(NC(=O)CN3CCN(CCO)CC3)n2)cc1NS(=O)(=O)c1cccc2c(N(C)C)cccc12,93.4%
17,CCN1C/C(=N\S(=O)(=O)c2ccccc2)N(CC)C1=S,107%
18,Cc1ccc(C2CC(c3ccc(Nc4nc(NCCO)nc(Nc5ccc(Cl)cc5)n4)cc3)=Nc3c(N)nc(N)nc3N2)cc1 (stereo unspecified),-88.9% (active)
19,CSc1nccc(-c2c(-c3ccc(F)c(OCc4ccc(F)cc4)c3)nc3sccn23)n1,48.9%

row,Compound,growth
1,Clc1ccccc1/C=C/c1nn2c(-c3ccncc3)nnc2s1,108%
2,O=S(=O)(Nc1ccc(-n2cnc3cc(-c4ccc(O)cc4)ccc32)cc1)C1CC1,102%
3,COc1cc2c3c(n(CCCNC4CCCCC4)c(=O)c2cc1OC)-c1cc2c(cc1C3=O)OCO2,-76.8% (active)
4,CCOc1ccc2nc(NC(=O)Nc3ccccc3C)sc2c1,29.2%
5,CS(=O)(=O)c1ccc(-c2nn(-c3ccccc3)cc2/C=N/NC(=O)c2ccncc2)cc1,102%
6,Oc1ccc(CSc2nnc(-c3ccccc3)n2-c2ccccc2)c2cccnc12,11.6%
7,O=C(c1ccc(O)cc1)[C@@H]1[C@@H]2CCCN2[C@@]2(C(=O)N(C(=O)c3ccc(F)cc3)c3ccccc32)[C@H]1c1ccc(F)cc1,113%
8,CNC(=O)c1c(NC(=O)c2ccc(F)cc2F)sc2c1CCC(=O)C2,5.05% (active)
9,Nc1n[nH]c2cccc(C#Cc3cccc(NC(=O)c4cccc(OC(F)(F)F)c4)c3)c12,57.1%
10,Cc1cn(-c2cc(NC(=O)c3cncc(C#Cc4cnc5ccc(OCCCS(C)(=O)=O)nn45)c3)cc(C(F)(F)F)c2)cn1,8.59% (active)
11,COc1c([C@@H](CC(C)C)OC(C)=O)ccc2c1C(=O)OCc1cc(C)cc(O)c1O2,20%
12,COc1cc(C(=O)C[n+]2ccc3ccccc3c2)cc(OC)c1OC,94%
13,COc1ccc(CCN2C(=O)CSC2=S)cc1OC,57.9%
14,C/C(=N\NC(=O)CSc1nc2sc3c(c2c(=O)n1-c1ccccc1)CCC(C)C3)c1ccc(Cl)cc1 (stereo unspecified),31.6%
15,Cn1nc(Nc2ccccc2)c(C(=O)NN)c1N,99.8%
16,N/C(=N\c1nc2c(Cl)cccc2s1)C(Cl)(Cl)Cl,82.5%
17,COc1cc(O)c2c(c1)/C=C/C[C@H](O)[C@H](O)C(=O)/C=C\C[C@H](C)OC2=O,-9.76% (active)
18,CCCCCCNC(=O)Oc1ccc(/C(=C(/C)c2ccccc2)c2ccc(OCCN(C)C)cc2)cc1,27.3%
19,CS(=O)c1nccc(-c2c(-c3ccc(F)c(OCc4ccc(F)cc4)c3)nc3sccn23)n1 (stereo unspecified),73%
